Source: PubChem BioAssay AID1159580 (chemical genetic matrix, 2015)
The whole screen tested about 5,500 compounds, of which about 2,000 (36%) were called active. Roughly 18% stayed inconclusive and do not appear here. Cut-off read from the data, not from the text of the source: active = normalized growth mostly below about 0.91 (no sharp cut-off); inconclusive = no clear call, values can overlap the other calls; inactive = mostly above about 0.92. The list shows a part of the results.

Test: chemical genetic growth profiling, strain panel (AID 1159580);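 note: tested at 20 µM; growth read once vehicle control cultures reached saturation at 30 °C; 1 = growth at the plate median or of vehicle wells; lower values mean less growth of the strain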
Settings: growth OD

Measured: normalized growth

Cc1c(Cl)cccc1Nc1ccccc1C(=O)O
active: S. cerevisiae deletion strains, locus YJR075W, strain HOC1, hits give low values 0.852 | S. cerevisiae deletion strains, locus YKL009W, strain mrt4, hits give low values 0.788 | S. cerevisiae deletion strains, locus YKL085W, strain MDH1 (second series), hits give low values 0.922 | S. cerevisiae deletion strains, locus YKL085W, strain MDH1, hits give low values 0.922 | S. cerevisiae deletion strains, locus YKL160W, strain elf1, hits give low values 0.764 | S. cerevisiae deletion strains, locus YKL190W, strain CNB1, hits give low values 0.863 | S. cerevisiae deletion strains, locus YKR001C, strain vps1, hits give low values 0.52 | S. cerevisiae deletion strains, locus YKR026C, strain gcn3, hits give low values 0.79 | S. cerevisiae deletion strains, locus YKR091W, strain srl3, hits give low values 0.829 | S. cerevisiae deletion strains, locus YLL001W, strain dnm1, hits give low values 0.814 | S. cerevisiae deletion strains, locus YLL026W, hits give low values 0.831 | S. cerevisiae deletion strains, locus YLL041C, strain sdh2, hits give low values 0.818 | S. cerevisiae deletion strains, locus YLR027C, strain aat2, hits give low values 0.819 | S. cerevisiae deletion strains, locus YLR039C, strain RIC1, hits give low values 0.537 | S. cerevisiae deletion strains, locus YLR058C, strain SHM2, hits give low values 0.849 | S. cerevisiae deletion strains, locus YLR102C, strain apc9, hits give low values 0.788 | S. cerevisiae deletion strains, locus YLR113W, strain HOG1, hits give low values 0.566 | S. cerevisiae deletion strains, locus YLR221C, strain rsa3, hits give low values 0.777 | S. cerevisiae deletion strains, locus YLR258W, strain gsy2, hits give low values 0.831 | S. cerevisiae deletion strains, locus YLR262C, strain YPT6 (second series), hits give low values 0.48 | S. cerevisiae deletion strains, locus YLR262C, strain YPT6, hits give low values 0.491 | S. cerevisiae deletion strains, locus YLR268W, strain sec22, hits give low values 0.724 | S. cerevisiae deletion strains, locus YLR320W, strain mms22, hits give low values 0.59 | S. cerevisiae deletion strains, locus YLR330W, strain CHS5, hits give low values 0.82 | S. cerevisiae deletion strains, locus YLR342W, strain FKS1 (second series), hits give low values 0.671 | S. cerevisiae deletion strains, locus YLR342W, strain FKS1, hits give low values 0.795 | S. cerevisiae deletion strains, locus YLR370C, strain arc18, hits give low values 0.808 | S. cerevisiae deletion strains, locus YLR371W, strain rom2, hits give low values 0.838 | S. cerevisiae deletion strains, locus YLR384C, strain iki3, hits give low values 0.832 | S. cerevisiae deletion strains, locus YLR418C, strain cdc73, hits give low values 0.591 | S. cerevisiae deletion strains, locus YML016C, strain PPZ1, hits give low values 0.857 | S. cerevisiae deletion strains, locus YML032C, strain rad52, hits give low values 0.792 | S. cerevisiae deletion strains, locus YML120C, strain ndi1, hits give low values 0.723 | S. cerevisiae deletion strains, locus YML124C, strain tub3, hits give low values 0.787 | S. cerevisiae deletion strains, locus YMR058W, strain fet3, hits give low values 0.79 | S. cerevisiae deletion strains, locus YMR078C, strain ctf18, hits give low values 0.761 | S. cerevisiae deletion strains, locus YMR125W, strain sto1, hits give low values 0.781 | S. cerevisiae deletion strains, locus YMR129W, hits give low values 0.823 | S. cerevisiae deletion strains, locus YMR205C, strain PFK2, hits give low values 0.673 | S. cerevisiae deletion strains, locus YMR223W, strain ubp8, hits give low values 0.795 | S. cerevisiae deletion strains, locus YMR231W, strain pep5, hits give low values 0.813 | S. cerevisiae deletion strains, locus YMR263W, strain SAP30, hits give low values 0.824 | S. cerevisiae deletion strains, locus YMR307W, strain GAS1, hits give low values 0.557 | S. cerevisiae deletion strains, locus YNL067W, strain RPL9B, hits give low values 0.846 | S. cerevisiae deletion strains, locus YNL071W, strain lat1, hits give low values 0.569 | S. cerevisiae deletion strains, locus YNL153C, strain GIM3, hits give low values 0.849 | S. cerevisiae deletion strains, locus YNL183C, strain NPR1, hits give low values 0.641 | S. cerevisiae deletion strains, locus YNL209W, strain ssb2, hits give low values 0.869 | S. cerevisiae deletion strains, locus YNL233W, strain BNI4, hits give low values 0.797 | S. cerevisiae deletion strains, locus YNL248C, strain rpa49, hits give low values 0.886 | S. cerevisiae deletion strains, locus YNL271C, strain bni1, hits give low values 0.919 | S. cerevisiae deletion strains, locus YNL298W, strain CLA4, hits give low values 0.842 | S. cerevisiae deletion strains, locus YNL307C, strain MCK1, hits give low values 0.437 | S. cerevisiae deletion strains, locus YNL322C, strain KRE1 (second series), hits give low values 0.856 | S. cerevisiae deletion strains, locus YNL322C, strain KRE1, hits give low values 0.876 | S. cerevisiae deletion strains, locus YNR049C, strain mso1, hits give low values 0.822 | S. cerevisiae deletion strains, locus YNR052C, strain pop2, hits give low values 0.821 | S. cerevisiae deletion strains, locus YOL147C, strain pex11, hits give low values 0.765 | S. cerevisiae deletion strains, locus YOR001W, strain rrp6, hits give low values 0.8 | S. cerevisiae deletion strains, locus YOR061W, strain CKA2, hits give low values 0.852 | S. cerevisiae deletion strains, locus YOR069W, strain VPS5, hits give low values 0.864 | S. cerevisiae deletion strains, locus YOR070C, strain gyp1, hits give low values 0.802 | S. cerevisiae deletion strains, locus YOR080W, strain dia2, hits give low values 0.855 | S. cerevisiae deletion strains, locus YOR083W, strain WHI5, hits give low values 0.767 | S. cerevisiae deletion strains, locus YOR106W, strain vam3, hits give low values 0.745 | S. cerevisiae deletion strains, locus YOR136W, strain idh2, hits give low values 0.893 | S. cerevisiae deletion strains, locus YOR144C, strain elg1, hits give low values 0.812 | S. cerevisiae deletion strains, locus YOR184W, strain ser1, hits give low values 0.578 | S. cerevisiae deletion strains, locus YOR231W, strain MKK1, hits give low values 0.644 | S. cerevisiae deletion strains, locus YOR265W, strain rbl2, hits give low values 0.828 | S. cerevisiae deletion strains, locus YOR270C, strain vph1, hits give low values 0.565 | S. cerevisiae deletion strains, locus YOR290C, strain snf2, hits give low values 0.716 | S. cerevisiae deletion strains, locus YOR316C, strain cot1, hits give low values 0.79 | S. cerevisiae deletion strains, locus YPL051W, strain arl3, hits give low values 0.656 | S. cerevisiae deletion strains, locus YPL078C, strain atp4, hits give low values 0.646 | S. cerevisiae deletion strains, locus YPL240C, strain hsp82, hits give low values 0.831 | S. cerevisiae deletion strains, locus YPL241C, strain CIN2, hits give low values 0.852 | S. cerevisiae deletion strains, locus YPL256C, strain CLN2, hits give low values 0.643 | S. cerevisiae deletion strains, locus YPR119W, strain clb2, hits give low values 0.779 | S. cerevisiae deletion strains, locus YPR163C, strain tif3, hits give low values 0.784 | S. cerevisiae deletion strains, locus YPR167C, strain met16, hits give low values 0.805 | S. cerevisiae deletion strains, strain wtn01, hits give low values 0.8 | S. cerevisiae strains, strain wild type, hits give low values 0.857
inactive: S. cerevisiae deletion strains, locus YKL068W, hits give low values 0.954 | S. cerevisiae deletion strains, locus YLR357W, strain rsc2, hits give low values 0.93 | S. cerevisiae deletion strains, locus YNL250W, strain rad50, hits give low values 0.941 | S. cerevisiae deletion strains, locus YOL006C, strain TOP1, hits give low values 0.656 | S. cerevisiae deletion strains, locus YOL012C, strain htz1 0.632 | S. cerevisiae deletion strains, locus YPL055C, strain LGE1, hits give low values 0.794 | S. cerevisiae deletion strains, locus YPL106C, strain sse1, hits give low values 0.985 | S. cerevisiae deletion strains, locus YPR141C, strain kar3, hits give low values 0.95
